Several values for one entry are separate records, joined by “and”; a condition that tells them apart may be missing. Identical values can stand only once. Results filed as inconclusive are left out. Activity calls are given as the source filed them. Calls come from the whole dose curve; as a rule, active = well fitted curve in the direction sought with a large enough effect; inconclusive = small, poorly fitted or top-dose-only effect, or another doubt; inactive = no such curve, though single readings can be large; an effect the other way counts as inactive or inconclusive.
Assays:
HEK293 = test: Cytotoxic Profiling of Annotated Libraries Using Quantitative High-Throughput Screening (AID 1296008); settings: Five cell lines viability, CellTiter-Glo ATP luminescence, 48-72 h; max response: stronger effect = lower value; note: nearly all actives have a fitted effect of over 60% in size; note: potency is the fitted concentration of half-maximal effect; for max response: % is set by controls: 0 for no effect and ±100 for the full control effect
Procedure, shortened: (§1)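 Cytotoxicity was measured as CellTiter-Glo ATP luminescence, read after 10 min at room temperature. Compound treatment of the cells lasted 48 or 72 hr at 37 degrees Celsius in a qHTS format.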

HaCat [1] = test: as above; settings: Five cell lines viability, CellTiter-Glo ATP luminescence, 48-72 h; max response: stronger effect = lower value
Procedure, shortened: as §1

KB-3-1 = test: as above; settings: Five cell lines viability, CellTiter-Glo ATP luminescence, 48-72 h; max response: stronger effect = lower value
Procedure, shortened: as §1

NIH3T3 [2] = test: as above; settings: Five cell lines viability, CellTiter-Glo ATP luminescence, 48-72 h; max response: stronger effect = lower value
Procedure, shortened: as §1

HACAT [3] = test: qHTS assay to identify novel small-molecules to repurpose for Merkel cell carcinoma treatment (AID 1296009); settings: MCC and control cell lines, CellTiter-Glo viability, 72 h; at 44.8 µM (top of the series) unless noted; note: nearly all actives have a fitted effect of over 60% in size; note: potency is the fitted concentration of half-maximal effect
Procedure, shortened: (§2)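 Cell viability, measured as CellTiter-Glo luminescence, was normalized between DMSO and no-cell wells. The cells had been exposed to 8- or 11-point compound dilutions for 72 hr at 37 degree celsius.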

MCC-13 = test: as above; settings: MCC and control cell lines, CellTiter-Glo viability, 72 h; series mostly up to 46 µM
Procedure, shortened: as §2

MCC-26 = test: as above; settings: MCC and control cell lines, CellTiter-Glo viability, 72 h; series mostly up to 46 µM
Procedure, shortened: as §2

MKL-1 = test: as above; settings: MCC and control cell lines, CellTiter-Glo viability, 72 h; series mostly up to 46 µM
Procedure, shortened: as §2

MKL-2 = test: as above; settings: MCC and control cell lines, CellTiter-Glo viability, 72 h; series mostly up to 46 µM
Procedure, shortened: as §2

WaGa = test: as above; settings: MCC and control cell lines, CellTiter-Glo viability, 72 h; series mostly up to 46 µM
Procedure, shortened: as §2

CRL-7250 = normal cell line; test: Cytotoxic Profiling of Annotated Libraries Using Quantitative High-Throughput Screening (AID 1296008); settings: Five cell lines viability, CellTiter-Glo ATP luminescence, 48-72 h; max response: stronger effect = lower value; note: nearly all actives have a fitted effect of over 60% in size; note: potency is the fitted concentration of half-maximal effect; for max response: % is set by controls: 0 for no effect and ±100 for the full control effect
Procedure, shortened: as §1

UISO = test: qHTS assay to identify novel small-molecules to repurpose for Merkel cell carcinoma treatment (AID 1296009); settings: MCC and control cell lines, CellTiter-Glo viability, 72 h; series mostly up to 46 µM; note: nearly all actives have a fitted effect of over 60% in size; note: potency is the fitted concentration of half-maximal effect
Procedure, shortened: as §2

C33A = test: Primary qHTS to identify gynecologic anti-cancer compounds using libraries of approved drugs and bioactive compounds (AID 1345084); settings: Gynecologic cancer cell panel viability, ATPlite luminescence, 48 h; series mostly up to 57.5 µM; note: % is set by controls: 0 for no effect and ±100 for the full control effect; nearly all actives have a fitted effect of over 55% in size
Procedure, shortened: (§3)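 ATP-based viability (ATPlite), 1,000 cells/well, 16 h pre-incubation, 48 h compound at 37 C, 5% CO2, 15 min RT before read.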

CAOV3 = test: as above; settings: Gynecologic cancer cell panel viability, ATPlite luminescence, 48 h; series mostly up to 57.5 µM
Procedure, shortened: as §3

NIH3T3 [4] = test: qHTS assay to identify novel small-molecules to repurpose for Merkel cell carcinoma treatment (AID 1296009); settings: MCC and control cell lines, CellTiter-Glo viability, 72 h; at 44.8 µM (top of the series) unless noted; note: nearly all actives have a fitted effect of over 60% in size; note: potency is the fitted concentration of half-maximal effect
Procedure, shortened: as §2

TAB109 = test: qHTS profiling for inhibitors of Plasmodium falciparum proliferation (AID 504749); note: nearly all actives have a fitted effect of over 60% in size; note: potency is the fitted concentration of half-maximal effect; settings: P. falciparum in erythrocytes, SYBR Green DNA, 72 h; series mostly up to 28.7 µM
Procedure, shortened: (§4)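 SYBR Green fluorescence of parasite DNA, read after lysis and overnight dark incubation, measured growth over 72 h in erythrocyte culture at 0.3% parasitemia and 2.5% hematocrit. Data normalised to DMSO and 0.29 uM artemisinin, with plate-drift correction.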

TAB113 = test: as above; settings: P. falciparum in erythrocytes, SYBR Green DNA, 72 h; series mostly up to 28.7 µM
Procedure, shortened: as §4

TAB165 = test: as above; settings: P. falciparum in erythrocytes, SYBR Green DNA, 72 h; series mostly up to 28.7 µM
Procedure, shortened: as §4

W2 = test: as above; settings: P. falciparum in erythrocytes, SYBR Green DNA, 72 h; series mostly up to 28.7 µM
Procedure, shortened: as §4

O=C(O)c1cc(O)c2c(c1)C(=O)c1cccc(O)c1C2=O
inactive: max response (HEK293) -16.6% | outcome (HaCat [1]) | max response (KB-3-1) 0.608% | max response (NIH3T3 [2]) 0.522% | outcome (HACAT [3]) inactive [at 92 µM] | Potency (MCC-13) | Potency (MCC-26) | Potency (MKL-1) | Potency (MKL-2) | Potency (WaGa)

CC(C)C[C@H](CC(=O)O)C(=O)N[C@@H](Cc1c[nH]c2ccccc12)C(=O)N[C@@H](C)c1ccccc1
active: Potency (MKL-1) 4.69 µM | Potency (WaGa) 3.32 µM
inactive: max response (CRL-7250) -5.99% | max response (HaCat [1]) 3.15% | max response (KB-3-1) 5.47% | Potency (MCC-13) | Potency (MCC-26) | Potency (UISO)

CN[C@@H](C)C(=O)N[C@H]1CN(C(=O)CC(C)C)CC[C@H]2CC[C@@H](C(=O)NC(c3ccccc3)c3ccccc3)N2C1=O
active: Potency (HaCat [1]) 16.6 µM and 23.1 µM
inactive: max response (HEK293) -1.1% | max response (KB-3-1) 2.72% and 0.688% | max response (NIH3T3 [2]) -2.17% and -4.72% | Potency (MCC-13) | Potency (MKL-2) | Potency (C33A)

O=C1NC(=O)C(=Cc2ccc3nccnc3c2)S1
inactive: max response (HEK293) -10.3% | max response (HaCat [1]) -12.7% | max response (KB-3-1) -0.874% | max response (NIH3T3 [2]) -9.21% | Potency (MCC-13) | Potency (MCC-26) | Potency (MKL-1) | Potency (MKL-2) | Potency (UISO)

CC(=O)OC1C(C)OC(Oc2c(-c3ccc(O)cc3)oc3cc(O)cc(O)c3c2=O)C(O)C1OC(C)=O (configuration not stated)
inactive: max response (CRL-7250) -21.1% | max response (KB-3-1) 7.1% | Potency (MCC-13) | Potency (MCC-26) | Potency (UISO)

O=C(O)c1ccc(-c2cc3cccnc3c(-c3ccc4nonc4c3)n2)cc1
inactive: outcome (HaCat [1]) | outcome (HACAT [3]) | Potency (MCC-13) | Potency (MCC-26)
active: Potency (HEK293) 14.8 µM

CC(C)OC(=O)C(C)(C)Oc1ccc(C(=O)c2ccc(Cl)cc2)cc1
inactive: Potency (C33A) | Potency (CAOV3)

CC(=NNC(=S)N1CCC1)c1ccccn1
inactive: Potency (MKL-1) | Potency (MKL-2)
active: Potency (HEK293) 0.0042 µM | Potency (NIH3T3 [2]) 0.0187 µM | Potency (MCC-13) 0.0743 µM | Potency (MCC-26) 0.418 µM | Potency (UISO) 0.0033 µM | Potency (WaGa) 0.0007 µM

Cc1c(O)cccc1C(=O)N[C@@H](CSc1ccccc1)[C@H](O)CN1C[C@H]2CCCC[C@@H]2C[C@@H]1C(=O)NC(C)(C)C
inactive: Potency (MCC-13) | Potency (MCC-26) | Potency (MKL-1) | Potency (MKL-2)

COc1ccc(-c2oc3c(CC=C(C)C)c(OC4O[C@H](CO)[C@@H](O)[C@H](O)[C@@H]4O)cc(O)c3c(=O)c2OC2O[C@@H](C)[C@H](O)[C@@H](O)[C@@H]2O)cc1 (some centres not stated)
active: Potency (HEK293) 18.7 µM
inactive: max response (NIH3T3 [2]) -16.5% | Potency (MCC-13) | Potency (MCC-26) | Potency (MKL-1) | Potency (WaGa)

C[C@]12CC[C@@H]3c4ccc(O)cc4C[C@@H](CCCCCCCCCS(=O)CCCC(F)(F)C(F)(F)F)[C@H]3[C@H]1CC[C@H]2O (some centres not stated)
inactive: max response (HaCat [1]) 0.837% | max response (KB-3-1) 4.81% | outcome (NIH3T3 [2]) | Potency (MCC-13) | Potency (MCC-26) | Potency (MKL-1) | Potency (MKL-2) | outcome (NIH3T3 [4]) | Potency (WaGa)

COc1ccc(C2Sc3ccccc3N(CCN(C)C)C(=O)C2OC(C)=O)cc1 (configuration not stated)
inactive: Potency (C33A)

COCCOC(=O)C1=C(C)NC2=C(C(=O)CC(c3ccccc3OC)C2)C1c1cccc(O)c1 (configuration not stated)
inactive: max response (HaCat [1]) -1.34% | max response (KB-3-1) -11.3% | Potency (MCC-13) | Potency (MCC-26) | Potency (MKL-1) | Potency (C33A) | Potency (CAOV3)

c1ccc2c(Cc3c[nH]c4ccccc34)c[nH]c2c1
active: Potency (UISO) 0.469 µM
inactive: outcome (HaCat [1]) | max response (KB-3-1) -13.3% | outcome (HACAT [3]) | Potency (MCC-13) | Potency (MCC-26) | Potency (MKL-1) | Potency (WaGa)

Oc1ccc(C2=Cc3ccc(O)cc3OC2)cc1
active: Potency (HEK293) 9.35 µM | Potency (KB-3-1) 16.6 µM | Potency (NIH3T3 [2]) 7.43 µM | Potency (MCC-13) 10.5 µM | Potency (MCC-26) 20.9 µM | Potency (MKL-1) 2.96 µM | Potency (WaGa) 2.35 µM

CC(C)n1cnc2c(NCCCCCCNC(=O)OC(C)(C)C)nc(NCCO)nc21
inactive: max response (HaCat [1]) -3.35% | Potency (MCC-13) | Potency (MCC-26) | Potency (MKL-1) | Potency (MKL-2) | Potency (UISO)
active: Potency (HEK293) 14.8 µM

O=C(N[C@@H](c1ccccc1)[C@@H]1CCCCN1)c1cccc(C(F)(F)F)c1Cl
inactive: max response (HaCat [1]) 4.43% | max response (KB-3-1) -7.93% | max response (NIH3T3 [2]) -0.909% | Potency (MCC-13) | Potency (MCC-26) | Potency (MKL-1) | Potency (MKL-2) | Potency (UISO) | Potency (WaGa)

O=C(NOCC(O)CO)c1cc(Br)c(F)c(F)c1Nc1ccc(I)cc1F (configuration not stated)
inactive: max response (HEK293) 0.434% | max response (KB-3-1) -16.7% | Potency (MKL-1) | Potency (MKL-2) | Potency (UISO) | Potency (WaGa)

COc1ccc(Cc2nccc3cc(OC)c(OC)cc23)cc1OC
inactive: outcome (TAB109) | Potency (TAB113) | Potency (TAB165) | Potency (W2)

Nc1nc(F)nc2c1ncn2[C@@H]1O[C@H](COP(=O)(O)O)[C@@H](O)[C@H]1O
active: Potency (UISO) 13.2 µM | Potency (WaGa) 14.8 µM
inactive: max response (HEK293) -8.85% | outcome (KB-3-1) | Potency (MCC-26)

Cc1ccc(C(=O)Nc2cccc(C(F)(F)F)c2)cc1Nc1nc(-c2cccnc2)nc2c1cnn2C
inactive: max response (KB-3-1) -14.6% | Potency (MCC-13) | Potency (MCC-26) | Potency (MKL-1) | Potency (MKL-2) | Potency (WaGa)
active: Potency (HEK293) 13.2 µM | Potency (NIH3T3 [2]) 9.35 µM

CC(C)=CC[C@@H](O)C1=CC(=O)c2c(O)ccc(O)c2C1=O
inactive: outcome (HaCat [1]) | max response (KB-3-1) 6.3% | max response (NIH3T3 [2]) 4.11% | outcome (HACAT [3]) | Potency (MCC-13) | Potency (MCC-26) | Potency (UISO)
active: Potency (MKL-2) 20.9 µM | Potency (WaGa) 23.5 µM

O=c1[nH]cnc2c1ncn2[C@H]1CC[C@@H](CO)O1
active: Potency (W2) 13.5 µM
inactive: outcome (TAB109) | Potency (C33A) | Potency (CAOV3)

Cc1ccc(F)c(NC(=O)Nc2ccc(-c3cccc4[nH]nc(N)c34)cc2)c1
inactive: max response (HaCat [1]) 2.26% | max response (NIH3T3 [2]) -7.65% | Potency (MCC-13) | Potency (MKL-2) | Potency (WaGa)

COCCCCC(=NOCCN)c1ccc(C(F)(F)F)cc1
active: Potency (W2) 2.69 µM

Cc1nnc(C(C)C)n1C1C[C@H]2CC[C@@H](C1)N2CC[C@H](NC(=O)C1CCC(F)(F)CC1)c1ccccc1 (some centres not stated)
inactive: max response (HaCat [1]) 3.6% | max response (KB-3-1) 3.29% | outcome (NIH3T3 [2]) | Potency (MCC-13) | Potency (MCC-26) | Potency (MKL-1) | Potency (MKL-2) | outcome (NIH3T3 [4]) | Potency (UISO) | Potency (WaGa)

C[N+](C)(C)CC(=O)O
inactive: Potency (MCC-13) | Potency (MKL-1) | Potency (MKL-2) | Potency (UISO) | Potency (WaGa) | Potency (C33A) | Potency (CAOV3)

CC(C)OC(=O)CCCC=CC[C@@H]1[C@H](C=C[C@@H](O)COc2cccc(C(F)(F)F)c2)[C@H](O)C[C@@H]1O
inactive: Potency (MCC-26) | Potency (MKL-1)
active: Potency (HEK293) 11.8 µM

C[C@H](NC(=O)C(=O)Nc1ccccc1C(C)(C)C)C(=O)N[C@@H](CC(=O)O)C(=O)COc1c(F)c(F)cc(F)c1F
inactive: outcome (HaCat [1]) | outcome (KB-3-1) | outcome (NIH3T3 [2]) | outcome (HACAT [3]) | Potency (MCC-26) | outcome (NIH3T3 [4])
active: Potency (MKL-1) 20.9 µM | Potency (MKL-2) 16.6 µM
